Assay results as given in PubChem BioAssay AID1706 (The Scripps Research Institute Molecular Screening Center, 2009).
Hit rate of the full screen: of about 290,000 compounds, about 400 (0.14%) were called active. The list comes from a sample in which actives are over-represented; it also holds similar structures and randomly drawn compounds. Values without a mark were called inactive. No stated cut-off is given here; in the data, active means inhibition above about 12%; inactive means the rest.

These compounds were tested against Replicase polyprotein 1ab (Severe acute respiratory syndrome coronavirus) (UniProt P0C6X7) (assay: SARS-CoV 3CLpro protease inhibitors, primary screen, biochemical, quenched FRET (AID 1706)). Details: recombinant SARS-CoV 3CLpro, quenched FRET peptide cleavage; at 6 µM; hits give high values.

Row | Structure (SMILES) | inhibition
1 | Cc1ccc(C)c(NC(=O)c2cc(-c3cc(C)cc(C)c3O)n[nH]2)c1 | 5.71%
2 | COc1cccc(CNS(=O)(=O)c2cc3c(cc2C)n(C)c(=O)c(=O)n3C)c1 | 3.5%
3 | Cc1cc(C)cc(NS(=O)(=O)Cc2ccccc2)c1 | -7.45%
4 | O=c1[nH]c(/C=C\c2cccc(C(F)(F)F)c2)nc(O)c1[N+](=O)[O-] | -0.63%
5 | Cc1ccc(S(=O)(=O)N[C@@H](Cc2ccccc2)C(=O)N2CCC(C(=O)N[C@H](C(=O)O)C(C)O)CC2)cc1 (stereo partly specified) | -4.09%
6 | COC(=O)C1=CN(c2ccc(F)c(F)c2)C=C(C(=O)OC)C1c1ccc([N+](=O)[O-])cc1 | 1.13%
7 | O=C(c1cc(=O)c2ccccc2o1)N1CCN(c2ccccc2)CC1 | 13.7% (active)
8 | Cc1cccc(N2C(=O)N3[C@H](c4ccc(F)cc4)[C@@H]4C(=O)N(C5CCCCC5)C(=O)[C@@H]4[C@]3(Cc3ccccc3)C2=O)c1 | 9.1%
9 | O=C(/C=C/c1ccc(F)cc1)Nc1cccc(S(=O)(=O)Nc2cccc(C(F)(F)F)c2)c1 | 5.74%
10 | Cc1ccc(-c2nn(-c3ccccc3)cc2C(=O)Nc2cccc(S(=O)(=O)N3CCOCC3)c2)cc1 | 1.75%
11 | CN(C)S(=O)(=O)c1cccc(C(=O)OCC(=O)N2CCCC2=O)c1 | 0.39%
12 | O=C(c1c(F)cccc1Cl)N1CCN(S(=O)(=O)c2ccc3c(c2)OCCCO3)CC1 | -1.16%
13 | O=C(CN1C(=O)C2C3C=CC(C3)C2C1=O)NCC1COc2ccccc2O1 (stereo unspecified) | 2.22%
14 | COC(=O)COc1cccc2c(=O)n(CC(=O)NCc3ccccc3)ccc12 | 12.8% (active)
15 | CC(C)Nc1ccc(-n2nc3ccccc3[n+]2[O-])cc1 | -2.9%
16 | O=C(O)c1ccccc1CSc1nc2ccccc2s1 | 9.25%
17 | CCOc1ccc(OCc2cccc(C(=O)N(CC)CC)c2)cc1 | -3.35%
18 | COc1ccc(CNC(=O)c2cc(=O)c3c(C)cc(C)cc3o2)cc1 | 6.16%
19 | COc1cccc(CNC(=O)CN(C)S(=O)(=O)c2ccc3c(c2)c(=O)n(C)c(=O)n3C)c1 | 0.08%

Row | Structure (SMILES) | inhibition
20 | CC(Oc1ccccc1)C(=O)Nc1c2c(nn1-c1ccccc1)CS(=O)C2 (stereo unspecified) | -1.62%
21 | CC12CCC(C(=O)N(NC(=O)c3ccccc3O)C1=O)C2(C)C (stereo unspecified) | 5.94%
22 | CC(C)CCn1cnc2c1c(=O)n(CC(=O)NC(N)=O)c(=O)n2Cc1ccccc1 | 2.02%
23 | Cc1ccc(S(=O)(=O)N2CC(C)N(S(C)(=O)=O)C2)cc1 (stereo unspecified) | -3.38%
24 | O=C(Nc1ccc(S(=O)(=O)NCC2CCCO2)cc1)c1ccc(F)cc1 (stereo unspecified) | -0.56%
25 | O=C(NC1CCCC1)C(c1ccco1)N(C(=O)c1ccco1)c1ccc(F)cc1 (stereo unspecified) | -3.74%
26 | COc1ccc([N+](=O)[O-])cc1NCC(=O)c1ccc(C)cc1 | -0.37%
27 | COc1ccc(C(=O)NC(=S)N2CCNC(=O)C2CC(=O)OC(C)C)cc1 (stereo unspecified) | 0.58%
28 | O=C(NCc1ccco1)C(c1ccncc1)N(C(=O)Cn1nnc2ccccc21)c1ccccc1 (stereo unspecified) | 1.89%
29 | COc1ccc(N(Cc2ccc(N(C)C)cc2)C(=O)c2ccc(S(C)(=O)=O)cc2)cc1 | 0.16%
30 | O=C1CCCCN1CCCC(=O)N1CCCC(Nc2ccc(F)cc2)C1 (stereo unspecified) | -2.27%
31 | O=C(NCc1cccc(C(F)(F)F)c1)c1cccc(S(=O)(=O)N2CCN(Cc3ccccc3)CC2)c1 | 1.65%
32 | Cc1ccc(NS(=O)(=O)c2ccc3c(c2)oc(=O)n3C)c(C)c1 | 8.19%
33 | CCCCCCCCCCCCN1C(=O)CSC1c1cccnc1 (stereo unspecified) | 0.63%
34 | CC(C)c1c(C(=O)N/N=C/c2ccc(-c3ccccc3)cc2)nnn1-c1nonc1N | 1.56%
35 | CC(=O)c1cccc(NC(=S)N2CCCC2)c1 | 0.53%
36 | Nc1ncc(CN2CCCC(C(=O)Nc3ccc(-c4ccco4)cc3)C2)cn1 (stereo unspecified) | -4.02%
37 | O=C1C(=O)N(CC2COc3ccccc3O2)c2ccccc21 (stereo unspecified) | 23.4% (active)
38 | COc1cc(CCC(=O)N2CCN(c3ccccc3Cl)CC2)cc(OC)c1OC | -0.35%

Row | Structure (SMILES) | inhibition
39 | CC(=O)N1CCCc2cc(S(=O)(=O)N3CCCC(C(=O)N4CCN(c5cccc(Cl)c5)CC4)C3)ccc21 (stereo unspecified) | -4.69%
40 | COC(=O)COc1cccc2c(=O)n(CC(=O)NCCc3ccc(OC)c(OC)c3)ccc12 | 4.26%
41 | Cn1c(=O)c(=O)n(C)c2cc(S(=O)(=O)CCC(=O)N3CCCCC3)ccc21 | -7.51%
42 | O=C(NCCc1ccc(Cl)cc1)c1cccc(N2CCCC2=O)c1 | 3.05%
43 | COc1cccc(N(C(=O)CNC(=O)c2ccco2)C(C(=O)NC2CCCCC2)c2cccnc2)c1 (stereo unspecified) | 0.2%
44 | Cc1ccc2c(c1)C1CN(C)CCC1N2S(=O)(=O)c1ccc(Oc2ccc([N+](=O)[O-])cc2)cc1 (stereo unspecified) | 0.21%
45 | COC(=O)c1ccc2c(=O)n(CCN3CCOCC3)c(SCC(=O)Nc3cccc(OC)c3)nc2c1 | -4.67%
46 | Cc1ccc(-c2nc(-c3cccnc3)sc2CC(=O)Nc2ccc(C)c(Cl)c2)cc1 | -0.63%
47 | CC1CCN(Cc2nc3c(c(=O)n(C)c(=O)n3C)n2CCc2ccccc2)CC1 | 0.08%
48 | CC(c1cccnc1)N(CCN(C)C)C(=O)Nc1ccc(Cl)c(Cl)c1 (stereo unspecified) | 2.29%
49 | CN1CCN(CC(=O)Nc2cccc([N+](=O)[O-])c2)CC1 | 15.7% (active)
50 | CC(C)(C)C(=O)NC1CC2CCCC(C1)N2C(=O)Nc1ccccc1F (stereo unspecified) | -4.3%
51 | CN(C)Cc1c(C(=O)N/N=C/c2ccccc2OCc2ccc(F)cc2)nnn1-c1nonc1N | 0.8%
52 | Fc1ccccc1/C=N/Nc1cc(N2CCCCC2)ncn1 | 0.22%
53 | CC(C)c1ccccc1OCC(O)CN(CC(O)COc1cccc2ccccc12)C(C)C (stereo unspecified) | 3.86%
54 | COc1ccc(N2CCN(C(=O)CNC(=O)c3ccc(Br)o3)CC2)cc1 | -5.34%
55 | CC(=O)c1cc(C#N)c(N2CCCCC2)nc1C | 5.03%
56 | COc1ccccc1C(=O)NCc1nnc(SC(C)C(=O)Nc2nccs2)n1C (stereo unspecified) | 1.41%
